Compound activity as filed in PubChem.
Shown are actives, neighbours in structure and some others; about 3.7% of the full set was active somewhere.
TIM10 inh = inhibits growth of TIM10 yeast strain | S. cerevisiae TIM10 strain growth, BacTiter-Glo luminescence, 24 h | inhibition, % at 10 µM | 330,000 compounds, 1.4% hits;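 active means inhibition of 40% or more at the single tested concentration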;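 further: wild-type TIM10 isogenic control strain grown at permissive 25 °C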
PfHsp90 set2 = growth inhibition of yeast expressing Plasmodium Hsp90. 310,000 compounds, 0.32% hits. AID 504621. inhibition, % at 9.4 µM. S. cerevisiae expressing PfHsp90, BacTiter-Glo ATP, 48 h; yeast lacking PDR1 and PDR3 efflux regulators;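 active means every replicate shows inhibition above about 80%, whatever the replicate mean, limit read from the data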
tim23-1 inh = tim23-1 yeast growth inhibition; S. cerevisiae tim23-1 growth, BacTiter-Glo luminescence, 24 h; inhibition, % at 20 µM; 330,000 compounds, 1.3% hits; AID 463212;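 active means growth inhibition of the mutant yeast at or above 50%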;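 further: temperature-sensitive mutant grown at 25 °C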
V-ATPase pH = regulators of yeast V-ATPase proton transport; AID 504577; response, % at 10 µM; 350,000 compounds, 0.37% hits; S. cerevisiae, pHLuorin cytosolic pH fluorescence; in the data active means response mostly above about 7.3%, no sharp cut-off; inactive means mostly below about 5.4%; further: actives read high
tim10-1 inh = inhibits growth of tim10-1 mutant yeast. S. cerevisiae tim10-1 ts strain growth, BacTiter-Glo, 24 h. inhibition, % at 20 µM. 330,000 compounds, 2.2% hits. AID 463190;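 active means inhibition of at least 40%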;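 further: mutant grown at 25 °C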
tim10-1 confirm = tim10-1 yeast growth inhibition, confirmed. shares compounds with tim10-1 inh. S. cerevisiae tim10-1 ts strain growth, BacTiter-Glo, 24 h. inhibition, % at 20 µM. 7,400 compounds, 56% hits;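 active means inhibition of yeast growth at or above a set limit in either of two repeat tests at 20 µM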;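 further: tim10-1 mutant grown at permissive 25 °C to find synthetic lethal compounds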
Large screens that a line does not name were inactive (follow-up assays come after a bar, where shown).

COCCOC(=O)c1sc2nc[nH]c(=O)c2c1C	none
COc1ccc(C(=O)O/N=C(\N)c2ccccc2)cc1OC	tim10-1 inh 51.1 | tim10-1 confirm 53.3
CC(=O)c1ccc(NC(=S)NCCCN2CCOCC2)cc1	none
CC(C)(C)NC(=O)CSc1ncnc2c1nnn2Cc1ccccc1Cl	tim10-1 inh 48 | tim10-1 confirm inactive
Cn1c2ccccc2c(=O)c2ccc(C#CC3(N)CCCCC3)cc21	tim10-1 inh 45 | tim10-1 confirm 36
CCn1c(=O)c(C(=O)NCc2ccc(OC)cc2)c(O)c2ccccc21	none
O=C(NCC(c1cccs1)N1CCOCC1)c1cc([N+](=O)[O-])ccc1Cl (stereo unspecified)	none
Cc1nn(-c2ccccc2)c(Cl)c1/C=N/NC(=O)OC(C)(C)C	tim10-1 inh 44 | tim10-1 confirm inactive
CN(C)c1ccc(/C=C/c2nc3ccccc3s2)cc1	tim10-1 inh 47 | tim10-1 confirm 56
Cc1cc(C)c(C#N)c(SCC(=O)c2cccs2)n1	tim10-1 inh 44 (no result: PfHsp90 set2) | tim10-1 confirm inactive
O=C(O)C1CCN(C(=O)CCN2C(=O)S/C(=C\c3ccccc3)C2=O)CC1	none
Cc1cc(-c2ccc(C)c(S(=O)(=O)N3CCN(c4ccccn4)CC3)c2)on1	tim10-1 inh 42.1 | tim10-1 confirm 31.8
O=C(O)/C(=C\C(=O)c1ccccc1)Nc1ccccc1	none (no result: PfHsp90 set2, V-ATPase pH)
C=CCN(C(=O)c1cccc(S(=O)(=O)N2CCN(C)CC2)c1)c1nc(-c2ccccc2)cs1	tim10-1 inh 50 | tim10-1 confirm 41
O=C(CNC1CCCCC1)Nc1cccc([N+](=O)[O-])c1	none
Cc1c(C)c2ccc(Oc3ccc([N+](=O)[O-])cc3C(F)(F)F)c(C)c2oc1=O	tim10-1 inh 40 | tim10-1 confirm inactive
COc1ccc(C(=O)OCn2nnc3ccccc3c2=O)cc1OC	none
CC1CCCCN1C(=O)CSc1nnc(-c2cccnc2)o1 (stereo unspecified)	none
CCN(CC)CCNc1ccc(CO)c2oc3ccccc3c(=O)c12	none (no result: TIM10 inh, PfHsp90 set2, tim23-1 inh, tim10-1 inh)
COc1cccc2sc(N3CCN(C(=O)c4ccc([N+](=O)[O-])o4)CC3)nc12	tim10-1 inh 51 | tim10-1 confirm inactive
O=[N+]([O-])c1ccc(Sc2cccc3cccnc23)c([N+](=O)[O-])c1	tim10-1 inh 56 | tim10-1 confirm 57
CN1/C(=C/C2CC(=O)N(c3cccc4ccccc34)C2=O)C(C)(C)c2ccccc21 (stereo unspecified)	tim10-1 inh 51 | tim10-1 confirm 39
Cc1nn(-c2ccccc2)c(Cl)c1/C=N/NS(=O)(=O)c1ccc(Br)cc1	tim10-1 inh 42 | tim10-1 confirm inactive
COc1cnc(-c2ccccn2)nc1Sc1ccc(F)cc1	tim10-1 inh 41 | tim10-1 confirm 34
Cc1ccc(S(=O)(=O)N2CCOCC2)cc1NC(=O)COC(=O)c1ccco1	none (no result: TIM10 inh, PfHsp90 set2, tim23-1 inh, tim10-1 inh)
CC(C)(O)C#Cc1ccc(C(=O)N2CCN(c3ccc([N+](=O)[O-])cc3)CC2)cc1	tim10-1 inh 46 | tim10-1 confirm 38
COc1cc2c(cc1OC)C(COc1cccc(C(F)(F)F)c1)NCC2 (stereo unspecified)	tim10-1 inh 47 | tim10-1 confirm 47
CC1CCCCC1NC(=O)c1ccc(NC2=NC3CS(=O)(=O)CC3S2)cc1 (stereo unspecified)	none
O=[N+]([O-])c1cccnc1NCCNc1ncc(C(F)(F)F)cc1Cl	tim10-1 inh 41 | tim10-1 confirm inactive
c1ccc(-c2ccccc2-c2nc(-c3cccnc3)no2)cc1	tim10-1 inh 45 | tim10-1 confirm inactive
O=c1c2ccccc2oc2ccc(C#CC3(O)CCCCC3)cc12	tim10-1 inh 45 | tim10-1 confirm 36
O=C(Nc1cccc(C(F)(F)F)c1)c1cccnc1NCCO	none
Cc1c(C(=O)OC2CCCCC2)sc2nc[nH]c(=O)c12	tim10-1 inh 40.2 | tim10-1 confirm inactive
O=C(CN1CCN(C(=O)c2ccco2)CC1)N1CCc2[nH]c3ccccc3c2C1	none (no result: PfHsp90 set2, V-ATPase pH)
CCOc1ccc(C(C)=O)cc1N1C(=O)C2C3C=CC(O3)C2C1=O (stereo unspecified)	tim10-1 inh 55 | tim10-1 confirm inactive
COc1cc(Cl)c(C)cc1NC(=O)c1cccc(OC)c1OC	tim10-1 inh 41 | tim10-1 confirm inactive
O=C(N/N=C/c1ccccc1)NC1CCCCC1	none
Nc1nc(SCc2ccccc2Cl)c2ncn(C3OC(CO)C(O)C3O)c2n1 (stereo unspecified)	none (no result: TIM10 inh, tim23-1 inh, tim10-1 inh)
Cc1ccccc1C(=O)NC1CCCCCCC1	none
CCOC(=O)C1CCN(Cc2cc(=O)oc3c(C)c(C)ccc23)CC1	none
CC(=O)c1ccc(N(CC(=O)NCCc2ccccc2)C(=O)c2csnn2)cc1	none
Cc1cc(N2CCCCC2)nc(SCC(=O)c2ccccc2)n1	tim10-1 inh 47 (no result: PfHsp90 set2) | tim10-1 confirm 33
COc1cc(C(=O)O/N=C(\N)c2ccc([N+](=O)[O-])cc2)cc(OC)c1OC	tim10-1 inh 59.3 | tim10-1 confirm 47.5
CCc1nn(-c2ccccc2)c(N)c1C#N	none
O=C(Nc1ccc(Oc2cccnc2)cc1)C1CCN(Cc2ccc(F)cc2)CC1	none
COCC(=O)Nc1sc2c(c1C(=O)OC)C(C(=O)OC)CC2 (stereo unspecified)	tim10-1 inh 43 | tim10-1 confirm inactive
CN(C)CCCN1c2ccccc2CCc2ccc(Cl)cc21	tim10-1 inh 53 | tim10-1 confirm 32
C1CCCN(c2nc3nonc3nc2N2CCCCCC2)CC1	none
CCCCCCCCOC(=O)c1c(CSC(=N)N)n(C)c2cc(Br)c(OC(C)=O)cc12	tim10-1 inh 46 (no result: PfHsp90 set2) | tim10-1 confirm inactive
O=C(NCc1ccc(F)cc1)N1CCN(C(=O)c2ccccc2)CC1	none
Nc1c(C(=O)O)sc2nc3c(cc12)CCCC3	none (no result: PfHsp90 set2)
COc1ccc(-c2cn3ccccc3n2)cc1	none
c1ccc2sc(-c3ccc4c(c3)OCO4)nc2c1	tim10-1 inh 45 | tim10-1 confirm 46
Nc1nonc1-n1nnc(C(=O)N/N=C/c2ccccc2F)c1CN1CCc2ccccc21	tim10-1 inh 46 | tim10-1 confirm inactive
